Tau fibril ThT – blocks human tau fibril formation measured by thioflavin T. P10636. recombinant tau K18 P301L, heparin-induced fibrillization, ThT fluorescence. Potency, µM (highest dose often 57.4 µM), actives largely listed as inhibitors. actives 2.1% (n = 270,000). AID 1460; further: nearly all actives have a fitted effect of over 55% in size
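Heparin-induced (20 uM) aggregation of recombinant human K18 P301L tau, 15 uM unlabeled with 0.24 uM labeled, pH 7 acetate buffer, 6 hr at 37 C with compound. Fibrils quantified by 30 uM ThT fluorescence after 1 hr ambient incubation.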
Tau fibril FP – inhibitors of human tau fibril formation; K18 P301L tau heparin fibrillization, Alexa594 FP, 6 h; Potency, µM (titrated, usually from 57.7 µM), usual class: inhibitors; P10636; actives 0.39% (n = 280,000); further: nearly all actives have a fitted effect of over 55% in size
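Human K18 P301L fragment (15 uM unlabeled plus 0.24 uM Alexa 594-labeled) in 100 mM sodium acetate pH 7 with compound, aggregation induced by 20 uM heparin for 6 hr at 37 C. ThT (30 uM) added for 1 hr, then Alexa 594 FP read.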
TRb-SRC2 inh – TRbeta-SRC2 interaction inhibition; P10828; TRbeta-SRC2 peptide binding, fluorescence polarization; receptor liganded with 1 µM T3; Potency, µM (highest dose often 106 µM), hits mostly inhibitors; actives 0.065% (n = 280,000); further: nearly all actives have a fitted effect of over 50% in size
Target sequence (P10828 whole entry, looked up): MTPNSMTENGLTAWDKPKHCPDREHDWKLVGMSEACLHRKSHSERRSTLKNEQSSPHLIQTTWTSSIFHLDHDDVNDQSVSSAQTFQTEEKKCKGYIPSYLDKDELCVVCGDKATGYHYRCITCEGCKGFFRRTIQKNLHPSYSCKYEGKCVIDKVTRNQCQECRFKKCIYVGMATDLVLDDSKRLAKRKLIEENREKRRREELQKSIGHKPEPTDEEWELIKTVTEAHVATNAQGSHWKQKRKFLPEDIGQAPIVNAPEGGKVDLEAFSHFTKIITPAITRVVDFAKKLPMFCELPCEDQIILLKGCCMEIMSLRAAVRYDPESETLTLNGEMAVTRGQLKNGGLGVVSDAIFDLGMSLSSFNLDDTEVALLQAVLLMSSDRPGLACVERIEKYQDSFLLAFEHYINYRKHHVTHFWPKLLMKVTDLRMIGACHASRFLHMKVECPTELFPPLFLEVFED
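Fluorescence polarization of 20 nM Texas Red SRC2 peptide (20-aa NR interaction domain) bound to 0.6 uM human TRb ligand-binding domain, with 1 uM T3, after 5 hr at ambient temperature; inhibition seen as decreased polarization.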
TexasRed fluor – alters Texas Red total fluorescence, flagging assay interference. AID 1479. actives 0.29% (n = 280,000). Potency, µM (highest dose often 106 µM). TRb/SRC2 Texas Red total fluorescence interference; active means well fitted curve in either direction with a large enough effect; inconclusive means small, poorly fitted or top-dose-only effect
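Human TRβ ligand-binding domain (0.6 uM) and Texas Red SRC2 peptide (20 nM) in Tris buffer with 1 uM T3 and 5% DMSO were incubated with pinned compound for 5 hr at ambient temperature. Total fluorescence was computed as S + 2P (555/632 nm).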
Tau fluor counter – counter-screen for tau fibril formation inhibitors. tau K18 P301L Alexa594 fluorescence, heparin fibrillization. Potency, µM (top dose mostly 57.7 µM). actives 0.93% (n = 280,000); further: nearly all actives have a fitted effect of over 55% in size
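Human tau K18 P301L (15 uM unlabeled, 0.24 uM Alexa 594-labeled) in 100 mM sodium acetate pH 7 with 20 uM heparin, 6 hr at 37 C. ThT 30 uM added, 1 hr ambient; Alexa 594 FP and total fluorescence read at 555/632 nm.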
Of the large screens only hits and unclear results are named; the others gave an inactive call; ! = not confirmed by another sample; [ ] = dose if it differs, or a comment. In the library only some 3.1% were active in any assay of this set; here they are far more common. Unless noted, the call rests on the fitted dose curve; in most records, active means well fitted curve in the direction sought with a large enough effect; inconclusive means small, poorly fitted or top-dose-only effect, or another doubt; inactive means no such curve, though single readings can be large; an effect the other way counts as inactive or inconclusive.

Cc1ccc(C(=O)NN2C(=O)/C(=C/c3cn(C)c4ccccc34)SC2=S)cc1	none
Cc1ccc(CNC(=O)c2ccc3c(=O)n(CC4CCCO4)c(=S)[nH]c3c2)cc1 (stereo unspecified)	none
Cc1cc(OCc2nc3ccccc3s2)ccc1N	Tau fibril ThT 14µM, Tau fluor counter inconclusive
CC1(OC(=O)CCc2ccccc2)C(=O)C=C2C=C(c3ccc(C#N)cc3)N(Cc3ccccc3)C=C2C1=O (stereo unspecified)	Tau fibril ThT 8.9µM!, Tau fibril FP inconclusive
COc1ccc(CNC(=O)Cn2ncc3c([nH]c4ccccc43)c2=O)cc1	none
CCOc1ccc(NS(=O)(=O)c2ccc3[nH]cc(C(=O)NC4CCCC4)c(=O)c3c2)cc1	Tau fibril FP 25.1µM, Tau fluor counter inconclusive
Nc1c(N=Nc2ccc(-c3ccc(N=Nc4cc(S(=O)(=O)O)c5ccccc5c4N)cc3)cc2)cc(S(=O)(=O)O)c2ccccc12	Tau fibril ThT 1.12µM, TRb-SRC2 inh inconclusive, TexasRed fluor inconclusive
COc1cc(-c2nc(-c3ccccc3)c(-c3cccs3)[nH]2)cc(OC)c1OC	Tau fibril FP inconclusive, Tau fluor counter inconclusive
Nc1c(C(=O)Nc2ccccc2)sc2nc3c(cc12)CN(Cc1ccccc1)CC3	Tau fibril ThT inconclusive
O=C(CN1C(=O)S/C(=C\C=C\c2ccccc2)C1=O)Nc1cccc(O)c1	Tau fibril ThT inconclusive, Tau fibril FP inconclusive, Tau fluor counter 16µM[quencher]
Cc1nc(NC(=O)c2ccccc2)sc1-c1csc(N)n1	Tau fibril ThT 13µM, Tau fluor counter inconclusive
CCc1ccc(NC(=O)C(=O)NCCc2csc(-c3cccc(F)c3)n2)cc1	none
COC(=O)C1=C(C)N(Cc2ccccc2)C(=O)/C1=C\c1ccco1	Tau fibril ThT 15.8µM, Tau fluor counter inconclusive
COc1ccccc1CCNC(=O)C(=O)NCC(c1cccs1)S(=O)(=O)c1cccs1 (stereo unspecified)	none
Cc1ccc(-c2nc(C)sc2CC(=O)OCC(=O)Nc2cccc([N+](=O)[O-])c2)cc1	Tau fluor counter inconclusive
Nc1c(S(=O)(=O)O)cc(Nc2cccc3ccccc23)c2c1C(=O)c1ccccc1C2=O	none (no result: Tau fibril ThT, Tau fibril FP, Tau fluor counter)
O=[N+]([O-])c1cc(S(=O)(=O)N2CCCCCC2)ccc1F	Tau fibril ThT 16µM, Tau fluor counter inconclusive
CCN(CC)S(=O)(=O)c1ccc(N=NC2=C(O)CCCC2=O)cc1	TRb-SRC2 inh 40µM, TexasRed fluor 45µM[fluorescent]
O=C(c1ccccc1)N1CCN(c2ccc([N+](=O)[O-])c(NCc3cccnc3)c2)CC1	Tau fibril ThT 15.8µM
COc1cc(O)c2c(=O)cc(-c3ccc(OC)c(-c4c(O)cc(O)c5c(=O)cc(-c6ccc(O)cc6)oc45)c3)oc2c1	Tau fibril FP inconclusive, Tau fluor counter inconclusive
O=C(CCNc1ccc(Cc2ccncc2)cc1)c1ccc([N+](=O)[O-])cc1	Tau fibril ThT 10µM, Tau fluor counter 7.9µM[quencher]
Cc1cc(-c2nsc(=O)o2)c(S(C)(=O)=O)s1	Tau fibril ThT 31.6µM, Tau fibril FP inconclusive
CCCCCCCCCCCCCCN(C)C	none (no result: Tau fibril ThT, Tau fibril FP, Tau fluor counter)
COCCNC(=O)Cn1c(-c2cccs2)cc2cc(Cl)ccc21	TexasRed fluor 126µM[quencher]
Cc1ccccc1NC(=O)COC(=O)c1ccc(S(C)(=O)=O)c([N+](=O)[O-])c1	Tau fibril ThT 13µM, Tau fluor counter inconclusive
CN1CCN(c2cc(N3CCc4ccccc4C3)c(F)cc2[N+](=O)[O-])CC1	Tau fibril ThT 12.6µM
CCc1cc(=O)[nH]c(SCc2nc(-c3cccc(Cl)c3)no2)n1	Tau fibril ThT inconclusive
CCOC(=O)c1ccc(NC(=O)c2cccc(S(=O)(=O)N3c4ccccc4CC3C)c2)s1 (stereo unspecified)	Tau fibril FP 8.9µM, Tau fluor counter inconclusive
Cc1ccc(N2C(=O)CS(=O)(=O)C23C(=O)N(Cc2ccccc2C)c2ccccc23)cc1Cl (stereo unspecified)	Tau fibril ThT inconclusive, Tau fibril FP inconclusive
Cc1cc(C)cc(NC(=O)c2cc(S(=O)(=O)N3CCCCCC3)cn2C)c1	none
Cc1c(Cl)cccc1-c1ccc(C(=O)Nc2ccc(F)cc2)o1	Tau fibril FP inconclusive, TexasRed fluor inconclusive, Tau fluor counter inconclusive
Cc1ccccc1C(=O)Oc1ccc(-c2csnn2)cc1	Tau fibril ThT inconclusive
COc1cc(/C=N/NS(=O)(=O)c2ccc(C(C)(C)C)cc2)cc([N+](=O)[O-])c1O	Tau fibril ThT inconclusive
